# TDP1 cell noCPT = qHTS for Inhibitors of human tyrosyl-DNA phosphodiesterase 1 (TDP1): qHTS in cells in absence of CPT; hit rate 15% among 420,000; Potency, µM (highest dose often 46.2 µM), inactives show at the highest dose activity change, negative = growth inhibition, usual class: inhibitors; DT40 Tdp1-/- hTDP1 cells, no CPT, ATP luminescence, 48 h; further: potency means the concentration at half of the fitted maximal effect; nearly all actives have a fitted effect of over 55% in size
#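 Growth of hTDP1-complemented DT40 Tdp1-knockout cells is measured by ATP luminescence after at least 48 hr compound exposure at 37 °C, with DMSO substituting for the 20 nM CPT used in the parallel screen.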
# TDP1 cell CPT = DT40-hTDP1 cell growth loss with CPT. chicken DT40 Tdp1-/-;hTDP1 cells + 20 nM CPT, ATP luminescence, 48 h. Potency, µM (top dose mostly 46.2 µM), without a hit: at the top dose activity change, negative = growth inhibition, most hits filed as inhibitors. hit rate 12% among 420,000. AID 686979; further: potency means the concentration at half of the fitted maximal effect; nearly all actives have a fitted effect of over 55% in size
#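 Cell growth measured by CellTiter-Glo luminescence after a minimum 48 h, 37 C compound exposure with 20 nM CPT in Tdp1-knockout DT40 cells stably expressing hTDP1, seeded 400/well; qHTS titration format.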
# HT1080 IDH1KD tx = kills HT-1080 cells with IDH1 knockdown; HT-1080 IDH1 knockdown viability, ATP luminescence, 48 h; Potency, µM (titrated, usually from 46.1 µM), for the others: at the top dose activity, negative = toxicity, hits mostly cytotoxic; hit rate 2% among 360,000; AID 686971;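 further: potency means the concentration at half of the fitted maximal effect; 0% = DMSO wells and -100% = cell-free medium wells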
#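 % activity derives from luminescence (CellTiter-Glo), normalised to DMSO and no-cell wells. HT-1080-IDH1KD cells, 750/well, had 48 h compound exposure at 37 °C.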
# IL1B secr inh = inflammasome signaling inhibition, IL-1 beta readout; THP-1 LPS/ATP IL-1B secretion, AlphaLISA, 16 h; stronger effect = lower value; activity change, % at 57.5 µM; hit rate 4.7% among 360,000; in the data active means activity change below about -50%; inconclusive means mostly about -30% to -49%
#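 THP-1 cells pretreated 1 hr with compounds (up to 57.5 uM final), then stimulated with LPS (250 ng/mL final) plus ATP (1.25 mM final); secreted IL-1B measured by AlphaLISA after 16 hr, decreased signal indicating inhibition.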
# HT1080-NT tox = kills 2HG-producing HT-1080-NT fibrosarcoma cells. HT-1080-NT fibrosarcoma viability, CellTiter-Glo ATP luminescence, 48 h. Potency, µM (doses to about 46.1 µM), inactives show at the highest dose activity, negative = less viability, actives largely listed as cytotoxic. hit rate 1.6% among 360,000. AID 686970;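 further: NT is the 2HG producing partner of a matched IDH1 knockdown line; potency means the concentration at half of the fitted maximal effect; 0% = DMSO-treated cells and -100% = media-only wells without cells; nearly all actives have a fitted effect of over 55% in size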
#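 Fibrosarcoma NT cells, 750 per well in 5% FBS RPMI, were exposed to compound for 48 hours. Viability: CellTiter-Glo luminescence.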
# ELG1 DNA repair = ELG1-dependent DNA repair inhibition. HEK293T ELG1-luciferase reporter, luminescence, 16 h; DNA damage induced by 5-fluorouridine. Potency, µM (doses to about 46.1 µM), for inactives: top-dose activity change, negative = inhibition, usual class: inhibitors. hit rate 2.3% among 330,000. AID 504467; further: potency means the concentration at half of the fitted maximal effect; nearly all actives have a fitted effect of over 55% in size
#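 Overnight (16 hr) co-exposure of 2,000 cells/well to 5-fluorouridine and compound at 37 °C preceded detection. Luciferase was quantified via ONE-Glo luminescence; loss of signal denotes inhibition.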
# The depositor's hits bear a star; u = inconclusive; x = no result given; ! = repeats disagree; [ ] = dose if it differs, or a comment. In the library only some 19% were active in any assay of this set; here they are far more common. Unless noted, the call rests on the fitted dose curve; in most records, active means well fitted curve in the direction sought with a large enough effect; inconclusive means small, poorly fitted or top-dose-only effect, or another doubt; inactive means no such curve, though single readings can be large; an effect the other way counts as inactive or inconclusive. Unless noted, on the % scale 0 is the no-effect control and ±100 the full control effect.
SMILES,TDP1 cell noCPT,TDP1 cell CPT,HT1080 IDH1KD tx,IL1B secr inh,HT1080-NT tox,ELG1 DNA repair
COc1ccc(OC)c(Nc2nc(NCc3ccco3)c3ccccc3n2)c1,23µM*,u,u,-97*,21µM*,u
Cc1cc(O)c(CN2CCN(S(=O)(=O)c3cccs3)CC2)cc1C(C)C,u,23µM*,-14%,16,-16%,11µM*
COc1cc(OC)c(NC(=O)CN2C(=O)CCn3nc(-c4cccn4C)cc32)cc1Cl,-2%,-14%,x,x,x,x
COc1cccc(Cn2c(=O)c(C)nc3cnc(N(C)C)nc32)c1,u,16µM*,x,x,x,x
Cc1cccc(NC(=O)C2C3CCC4C(CCC32)C4(Cl)Cl)c1 (centres undefined),u,u,-1%,27,-7%,3%
CC(C)N1CC2(CC(c3ccc(Cl)cc3Cl)=NO2)CN1C(=O)c1ccc(C(C)(C)C)cc1 (centres undefined),12µM*,15µM*,3%,-2,-3%,x
O=C(CSc1nc(-c2ccc(F)cc2)cc(C(F)(F)F)n1)Nc1ccc2c(c1)OCO2,-29%,-27%,13%,19,2%,20%
Cc1ccc(C(=O)Nc2nnc(-c3ccco3)o2)cc1C,15µM*,23µM*,u,-20,-21%,u
CCCC(=O)Nc1ccc(Cc2ccc(NC(=O)CCC)c(C(=O)O)c2)cc1C(=O)O,1%,-2%,12%,6,14%,6%
CC(=O)c1cccc(Nc2ccc(C#N)cc2)c1,u,u,10%,-16,17%,x
C[C@@H](NC(=O)/C(C#N)=C/c1ccc(O)c(O)c1)c1ccccc1,13µM*!,24µM*,u,28,u,0%
COc1cc(C2c3cc4c(cc3OC(N3CCCC3)C2C)OCO4)cc(OC)c1O (centres undefined),16µM*,u,u,25,u,x
CC(C)C[C@@H](CN)NC(=O)c1nc[nH]c1C(=O)N[C@@H](C)C(=O)CNC[C@H](CC(C)C)NC(=O)c1nc[nH]c1C(=O)N[C@@H](Cc1ccccc1)C(=O)O,-7%,0%,2%,8,5%,x
Cc1onc(-c2ccccc2)c1CNC(=O)Nc1cccc(Cl)c1,u,u,u,-66*,-6%,u
O=C(CN1CCOCC1)N(c1ccccc1)c1ccc2ccccc2c1,u,-19%,4%,-6,3%,-3%
CC(=O)Nc1nonc1-c1nc2ccccc2n1Cc1ccccc1,u,u,12µM*,17,16µM*,u
O=C(Nc1cccnc1Cl)c1cc2ccccc2o1,22%,-1%,12%,21,2%,u
COC(=O)[C@@H]1Cc2c([nH]c3ccccc23)C(C)(C)N1C(=O)CCl,23µM*,18µM*,18µM*,-98*,u,u
O=C(O)c1cc(-c2ccccc2)c(N2CCOCC2)s1,2%,-6%,-2%,8,1%,1%
NC(CCc1ccccc1)c1csc(NC(=O)NCC2CCCCC2)n1 (centres undefined),15µM*,15µM*,u,u,16µM*,x
NC(=O)CC(NC(=O)c1ccccc1)c1ccc(NC2CCCCCCC2)c([N+](=O)[O-])c1 (centres undefined),23µM*,23µM*,-24%,-12,u,-17%
CC[C@H](C)[C@H]1O[C@]2(CC[C@@H]1C)C[C@@H]1C[C@@H](CC=C(C)[C@@H](O[C@H]3C[C@H](OC)[C@@H](O[C@H]4C[C@H](OC)[C@@H](O)[C@H](C)O4)[C@H](C)O3)[C@@H](C)C=CC=C3CO[C@@H]4[C@H](O)C(C)=C[C@@H](C(=O)O1)[C@]34O)O2,3.7µM*,3.7µM*,4.1µM*,-29,2.9µM*,x
CCCC(O)(c1ccc(Br)cc1)C(CN1CCOCC1)c1ccc(Cl)cc1 (centres undefined),u,u,u,-84*,u,-22%
O=C(Nc1ccccc1)c1cc(C2CCCCN2C(=O)OCCF)on1 (centres undefined),u,-36%,2%,0,16%,x
CCC(CC)C(=O)Nc1ccc(OCc2cc(=O)n3ccc(C)cc3n2)cc1,-15%,-4%,x,x,x,x
SMILES,TDP1 cell noCPT,TDP1 cell CPT,HT1080 IDH1KD tx,IL1B secr inh,HT1080-NT tox,ELG1 DNA repair
Cc1ccnc2nc(C(=O)OCC(=O)N(CC(C)C)C3CCS(=O)(=O)C3)nn12 (centres undefined),15%,-2%,-2%,0,3%[9.24 µM],0%
Cc1cccc2cc(CN(Cc3cccs3)Cc3nnnn3Cc3ccccc3)c(=O)[nH]c12,23µM*,u,0%,-50*,u,18µM*
Fc1ccc(-n2cc(CNCCc3cccnc3)c(-c3ccccc3Cl)n2)cc1,23µM*,15µM*,u,-76*,21µM*,u
CCN1CCN(Cc2nc3c(c(=O)[nH]c(=O)n3C)n2Cc2ccccc2Cl)CC1,-16%,-10%,11%,4,-3%,-2%
COC(=O)c1cc(C)sc1NC(=O)C1CC(=O)NN1Cc1ccccc1 (centres undefined),u,-27%,-4%,10,-5%,4%
Cc1ccc(S(=O)(=O)NC(N)=NCCc2ccc(Cl)cc2)cc1C,0%,-6%,13%,5,11%,-3%
CC(C)CN(C(=O)c1cc(Cl)nc2ccccc12)C1CCS(=O)(=O)C1 (centres undefined),6%,-8%,-1%,5,-6%,6%
O=C(O)c1cccs1,-6%,-5%,x,x,x,x
Clc1ccc2[nH]cc(-c3nnnn3-c3ccccc3)c2c1,u,21µM*,u,-1,u,-30%
O=C(C(=O)N1CCC(c2ccccc2)CC1)c1cccc([N+](=O)[O-])c1,u,-8%,11%,-4,15%,x
O=C(NNC(=O)c1cccc2ccccc12)c1ccc2c(c1)OCO2,u,16%,-1%,-11,10%,u
CCCn1ccc2c(OCC(=O)Nc3ccc(OC)c(OC)c3)cccc2c1=O,7.3µM*,13µM*,x,x,x,x
Cc1ccc(-n2ncc3c(N4CCC(C(N)=O)CC4)ncnc32)c(C)c1,1%,u,0%,-18,-4%,-5%
c1coc(-c2ccnc3ncnn23)c1,-5%,-8%,19%,3,13%,18%
c1ccc(-c2cc3c(ccc4nonc43)nn2)cc1,u,u,9%,2,6%,u
Cc1cc(SC#N)cc(C)c1NC(=O)CCl,2.6µM*,3.3µM*,23µM*,-64*,18µM*,-26%

# Compound activity from PubChem.
